Measurements published in PubChem BioAssay AID2540 (Sanford-Burnham Center for Chemical Genomics, 2010).
In all, about 330,000 compounds went through this assay and about 4,100 (1.2%) were called active. The sample holds actives, similar compounds and a random draw of the others, so the mix is not that of the screen. Unmarked numbers belong to inactive results. Rule as the data show it: active = inhibition above about 50%; inactive = the rest.

Each compound was assayed against Sentrin-specific protease 8 (Homo sapiens) (UniProt Q96LD8) (assay: SENP8 protease inhibitors, primary screen, biochemical, luminescence (AID 2540)). Conditions: purified SENP8, Z-RLRGG-aminoluciferin cleavage, at 10 µM, active compounds read high.
Sequence of Sentrin-specific protease 8 (Homo sapiens) (Q96LD8 whole entry, looked up): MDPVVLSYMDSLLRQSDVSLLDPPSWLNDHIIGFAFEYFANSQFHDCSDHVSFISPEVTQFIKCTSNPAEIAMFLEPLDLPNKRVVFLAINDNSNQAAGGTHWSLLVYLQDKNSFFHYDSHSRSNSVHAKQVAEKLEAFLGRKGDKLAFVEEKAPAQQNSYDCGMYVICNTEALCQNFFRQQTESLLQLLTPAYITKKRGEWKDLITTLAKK

| Compound | inhibition |
| --- | --- |
| COc1cc(/C=N/Nc2nc3ccccc3s2)ccc1O | 76% (active) |
| COC(=O)c1cccc(N(CC(=O)NCC2CCCO2)C(=O)CCC(=O)Nc2cc(C)on2)c1 (stereo not drawn) | -7.21% |
| Cc1ccccc1N1CC(c2nc3ccccc3[nH]2)CC1=O (stereo not drawn) | 2.73% |
| COc1ccc(/C=N/Nc2ccccc2C(=O)O)cc1 | 96.1% (active) |
| CC1CCC2(CC1)NC(=O)N(CC(=O)c1cccn1C)C2=O (stereo not drawn) | -3.15% |
| CC(C)Sc1ncnc2c1cnn2-c1ccccc1 | 38.9% |
| Fc1ccc(COc2cccc(-c3n[nH]c(=S)o3)c2)cc1 | 26.4% |
| Cc1nnc2n1N=C(c1ccccc1)CS2 | 1.54% |
| COc1ccccc1N=C(C)C1=C(O)COC1=O | -4.5% |
| CCN(CC)c1ccc(S(=O)(=O)N2CCCCC2)cc1NC(=O)C1=COCCO1 | -1.53% |
| N#Cc1ccc(S(=O)(=O)NCC(=O)OCC(=O)NCCc2ccccc2)cc1 | 2.9% |
| O=C(Nc1sc2c(c1-c1nc3ccccc3[nH]1)CCCC2)C1CC1 | -0.363% |
| COc1ccc(-n2nnnc2-c2nc3ccccc3s2)cc1 | 50.3% (active) |
| O=C(Nc1nc2ccc([N+](=O)[O-])cc2s1)c1ccncc1 | 87.5% (active) |
| C=CCNC(=S)N1CCN(CCN=Cc2c(C)[nH]n(-c3ccc([N+](=O)[O-])cc3)c2=O)CC1 | 61.4% (active) |
| COc1ccc(Br)cc1C(=O)NC(=S)Nc1cc(-c2nc3ccccc3[nH]2)ccc1C | 3.06% |
| O=C(CSc1nc2ncccc2[nH]1)Nc1ccc2c(c1)OCCO2 | -1.02% |
| CC(C)(C)c1cc(C(=O)N/N=C/c2ccc([N+](=O)[O-])s2)n[nH]1 | 20.8% |
| CCCCn1c(N)c(N(CC(C)C)C(=O)C2CSC3(C)CCC(=O)N23)c(=O)[nH]c1=O (stereo not drawn) | -4.36% |
| N#Cc1ccccc1NC(=O)c1ccc2c(c1)OCO2 | 0.633% |
| COc1ccc(SCCN2CCN(CC(C)C)CCC2=O)cc1 | 5.29% |
| Cc1cccc(NC(=O)c2ccc3ccccc3n2)n1 | 61.5% (active) |
| Nc1ccc(N=Nc2ccccc2Cl)c(N)n1 | 72.7% (active) |
| CNC(=O)c1cc2c(ccc3ccccc32)oc1=N | -3% |
| O=C(Nc1ccc(C(=O)O)c(O)c1)c1ccccc1 | 76.3% (active) |

| Compound | inhibition |
| --- | --- |
| CCc1ccc(NC(=O)COC(=O)c2cccs2)cc1 | 11.2% |
| Nc1nc(NCc2ccccc2)n(-c2ccccc2)n1 | 4.17% |
| COc1ccc(/C=C2\SC(=S)N(CC(=O)NNC(=O)c3ccncc3)C2=O)cc1 | -3.25% |
| Clc1ccc(Nc2ccc3ccccc3n2)cc1 | 82.3% (active) |
| CCOc1ccc(N/C=C/C(=O)c2cc(OC)c(OC)c(OC)c2)cc1 | -9.53% |
| COCCOC(=O)c1sc(=S)n(CCOC)c1N | -1.86% |
| O=C(Nc1ccc(Cl)cn1)c1cnn2cccnc12 | -0.161% |
| CCCOc1ccc(C2=CSC3=NCCN23)cc1Cl | -25.9% |
| COc1ccc(NC(=O)C2CCCN(S(=O)(=O)c3cccc4cccnc34)C2)cc1 (stereo not drawn) | 6% |
| CC1=NN(C(N)=S)C(=O)C1N=Nc1cc(Cl)ccc1Cl (stereo not drawn) | 70.4% (active) |
| COc1ccccc1CNC(=O)CSc1nc(=O)n(Cc2ccncc2)c2c1CCC2 | -3.51% |
| O=C(Nc1ncc([N+](=O)[O-])s1)C1COc2ccccc2O1 (stereo not drawn) | 95.6% (active) |
| Nc1[nH]c(=S)nc2nc(-c3ccccc3)c(-c3ccccc3)nc12 | -9.6% |
| COc1cccc(C(=O)c2cc3ccc(O)cc3oc2=O)c1 | 96.9% (active) |
| O=C(COC(=O)/C=C/c1cn(-c2ccccc2)nc1-c1cccnc1)Nc1ccc(Cl)cc1Cl | -4.08% |
| CNC(C)C#Cc1ccc2sc3cc(OC)c(OC)cc3c(=O)c2c1 (stereo not drawn) | 70.5% (active) |
| Cn1cccc1C(=O)OCC(=O)c1ccc(Br)s1 | 75.8% (active) |
| CC(OC(=O)CCCOc1ccccc1)C(=O)Nc1ccc(Cl)cn1 (stereo not drawn) | -14.4% |
| Fc1ccc2nc(N3CCCCC3)sc2c1 | 72.2% (active) |
| Cc1ccc(C(=O)NNC2=Nc3cc([N+](=O)[O-])ccc3OC2)cc1 | -6.4% |
| Clc1ccc(-n2nnnc2CN2CCCCC2)cc1Cl | -12% |
| CC(NC(=O)c1cc2cc(Cl)ccc2oc1=N)c1ccccc1 (stereo not drawn) | -6.62% |
| COc1ccc([N+](=O)[O-])cc1NC(=O)C(C)OC(=O)C1c2ccccc2Oc2ccccc21 (stereo not drawn) | -5.39% |
| Cc1ccc(C)c(-n2c(SCC(=O)O)nc3sc4c(c3c2=O)CCCC4)c1 | -9.61% |
| CN(C)c1nnnn1-c1ccc(Cl)cc1 | 2.64% |

| Compound | inhibition |
| --- | --- |
| CC(C)CC(O)C1CCN(C(=O)CCc2nnc(-c3ccc4c(c3)OCO4)o2)CC1 (stereo not drawn) | -8.01% |
| CCOc1ccc(C(=O)CCN2CCOCC2)cc1 | -4.08% |
| O=C(NCCOc1cccnc1)c1ccc(OC2CCN(Cc3ccccn3)CC2)cc1 | -5.27% |
| Cc1ccnc(N2C(=O)c3ccc([N+](=O)[O-])cc3C2=O)c1 | 6.9% |
| O=C(/C=C/c1ccco1)NC(=S)Nc1ccccc1Br | -6.97% |
| CCCCC(CC)C(=O)Nc1ccc(Cl)cn1 (stereo not drawn) | 7.93% |
| CC(=C/c1ccccc1)/C=N/NC(=O)c1cc(C)oc1C | 73.3% (active) |
| O=c1[nH]n(-c2ccc([N+](=O)[O-])cc2)c(=O)c2ccccc12 | -5.71% |
| COc1cc(C(=O)OC2CCOC2=O)c([N+](=O)[O-])cc1OC (stereo not drawn) | -2.98% |
| COc1cc(/C=C/C(=O)O)cc(S(=O)(=O)Nc2ccccc2C(=O)NCCc2ccccc2)c1OC | 0.693% |
| N#CC1=C(N)C(C#N)(C#N)[C@H](c2ccsc2)[C@H]2COCC=C12 | -3.51% |
| O=C(NCCc1cccc(F)c1)C1CCCN(c2nc3ccccc3s2)C1 (stereo not drawn) | 12.2% |
| O=C(c1cnn(-c2ccc(Cl)cc2)c1)c1ccccc1O | 91.4% (active) |
| Cc1ccc2nc(N3CCN(C(=O)c4ccco4)CC3)sc2c1 | -13.8% |
| CCOc1ccccc1NC(=O)Cn1nnc(C(=O)NCc2cccs2)c1N | 19.3% |
| O=CN1CCN(C(=O)c2ccc(Br)o2)CC1 | 0.91% |
| CN1CCC(N(C)S(=O)(=O)c2ccc(NC(=O)c3cccc(C#N)c3)cc2)CC1 | -1.55% |
| O=C(Nc1ccccc1C(=O)O)c1ccc(N2C(=O)C3CC=CCC3C2=O)cc1 (stereo not drawn) | 21.2% |
| CCOc1ccc(C(=O)Nc2cccc(SC)c2)cc1 | 82.4% (active) |
| CC(NC(=O)Nc1cccc([N+](=O)[O-])c1)c1ccc2c(c1)OCO2 (stereo not drawn) | -0.051% |
| Cc1ccc(-c2cn3cc(C)ccc3n2)cc1 | 84.7% (active) |
| CCOC(=O)c1ccc(NC(=O)c2c(NCc3ccccc3)[nH]c(=O)[nH]c2=O)cc1 | 0.312% |
| O=C(NC(=S)N1CCCCC1c1cccnc1)c1ccccc1 (stereo not drawn) | -8.93% |
| Cc1cc(C(=O)CCl)c(C)n1CC1COc2ccccc2O1 (stereo not drawn) | -8.88% |
| COc1ccc(C(=O)OCC(=O)c2ccc(Cl)s2)c(OC)c1OC | -5.24% |

| Compound | inhibition |
| --- | --- |
| CC(C)CN(Cc1c(O)ccc2c(=O)c(-c3ccccc3)coc12)CC(C)C | -6.97% |
| CCCCNC(=O)C1CCCNC1=O (stereo not drawn) | -10.4% |
| COc1ccc(-c2sc3ccccc3c2-c2ccc(OCCN3CCOCC3)cc2)cc1 | 8% |
| Cn1ncc(Br)c1C(=O)NCc1cccs1 | -2.84% |
| CCCCNC(=O)N1CCN(S(C)(=O)=O)CC1 | -11% |
| O=C(O)CN1C(=O)CC(Cc2ccccc2)C1=O (stereo not drawn) | 4.48% |
| O=C(O)c1ccc(OCC2CCCO2)cc1 (stereo not drawn) | -8.8% |
| O=C(COc1ccc2c(c1)CCC2)N1CCN(c2ccc(F)cc2)CC1 | -17.5% |
| CCC(C)(C)NC(=O)C(c1ccc(O)cc1)N(Cc1ccco1)C(=O)CCC(=O)Nc1ccccn1 (stereo not drawn) | -6.41% |
| O=C(O)c1ccc(/C=N/Nc2nc(N3CCCCC3)nc(N3CCCCC3)n2)cc1 | -10.8% |
| c1ccc2[nH]c(-c3nc4ccccc4[nH]3)nc2c1 | 92.4% (active) |
| Cc1nc2cc(NC(=O)Nc3cccc(F)c3)ccc2n1C | 90.8% (active) |
| Cc1[nH]n(C)c(=O)c1N=Nc1ccc(S(C)(=O)=O)cc1 | -4.34% |
| Cc1nn(-c2ccccc2)c2c1C(=O)NC(=O)C(C)(C)C2 | 4.21% |
| O=S(=O)(Nc1ccc2nc(N3CCOCC3)sc2c1)c1ccccc1 | 9% |
| COc1cccc(C(=O)Nc2nnc(S(=O)(=O)N(C)c3ccccc3)s2)c1 | -5.38% |
| CCOC(=O)C(C)n1cnc2c(nnn2-c2cccc(OC)c2)c1=O (stereo not drawn) | -4.12% |
| Cc1csc(NC(=O)c2ccc(C)s2)n1 | -2.73% |
| O=C(Cc1ccccc1)Nc1cccc(NC(=O)c2ccccc2)c1 | -8.4% |
| CN1CCN(c2ccc(NC(=O)c3ccc4c(c3)OCCO4)cc2Cl)CC1 | 3.49% |
| CC1=C2C(=O)OC(c3ccoc3)C2(C)CCC1 (stereo not drawn) | -1.03% |
| CN1C(=O)CC(c2ccccc2)C1=O (stereo not drawn) | 1.07% |
| O=C(CSc1nccc(=O)[nH]1)Nc1ccc(N2CCOCC2)c(Cl)c1 | 2.95% |
